Source: PubChem BioAssay
ALDH1A1 block: ALDH1A1 (human) enzyme inhibition. Purified ALDH1A1, NADH fluorescence, propionaldehyde substrate. Potency, µM (doses to about 75.3 µM), inactives show at the top dose activity, negative = inhibition, most hits filed as inhibitors. hit rate 7.3% among 220,000;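 note: potency is the fitted concentration of half-maximal effect; plate controls were no enzyme wells and a reference inhibitor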
Target sequence (P00352 whole entry, looked up): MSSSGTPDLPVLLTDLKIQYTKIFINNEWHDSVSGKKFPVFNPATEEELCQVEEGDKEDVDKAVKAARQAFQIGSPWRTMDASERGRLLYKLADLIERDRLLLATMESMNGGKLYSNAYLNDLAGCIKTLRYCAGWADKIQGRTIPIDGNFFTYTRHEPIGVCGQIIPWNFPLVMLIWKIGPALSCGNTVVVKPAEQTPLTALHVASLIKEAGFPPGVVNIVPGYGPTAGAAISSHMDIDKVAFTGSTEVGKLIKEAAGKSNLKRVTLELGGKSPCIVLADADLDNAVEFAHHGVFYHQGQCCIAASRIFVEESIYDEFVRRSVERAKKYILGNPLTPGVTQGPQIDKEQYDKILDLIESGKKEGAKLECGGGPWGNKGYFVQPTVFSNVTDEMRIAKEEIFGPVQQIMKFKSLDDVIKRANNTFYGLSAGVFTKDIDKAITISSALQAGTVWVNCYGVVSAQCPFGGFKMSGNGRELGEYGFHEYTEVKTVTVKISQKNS
Lamin A splicing: changes lamin A minigene splicing in HeLa cells; Potency, µM (top dose mostly 46.1 µM), for the others: at the highest dose ratio change, negative = inhibition, actives largely listed as inhibitors; HeLa LMNA splicing GFP/RFP minigene ratio, 48 h; AID 1487; hit rate 0.01% among 200,000; active = well fitted inhibition curve with a large enough effect in the signal ratio, with a control signal flat, not every such curve was filed as active; inconclusive = small, poorly fitted or top-dose-only effect, or effect the other way, or a change in a side signal; the % refers to the signal ratio; note: potency is the fitted concentration of half-maximal effect
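Read-out is the ratio of GFP to DsRed2 object intensity, acquired by 488 nm laser-scanning cytometry on HeLa lamin A-EGFP minigene reporter cells. Compound incubation 48 hrs at 37 °C in Opti-MEM with 2% FBS; DMSO 0.5% final.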
12-hLO inh: blocks human 12-lipoxygenase activity; hit rate 0.12% among 150,000; Potency, µM (titrated, usually from 57.1 µM), inactives show at the top dose activity change, negative = inhibition, hits mostly inhibitors; P18054; purified 12-hLO, xylenol orange hydroperoxide absorbance; active = well fitted inhibition curve with a large enough effect; inconclusive = small, poorly fitted or top-dose-only effect; note: potency is the fitted concentration of half-maximal effect; nearly all actives have a fitted effect of over 55% in size
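150 nM 12hLO, 25 mM Hepes pH 7.0 + 0.01% Triton X-100; cpd preinc 15 min RT; 40 uM arachidonic acid, 30 min RT; Fe-XO 30 min; A573/A405 ratio as read-out.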
PNC inhibitor: blocks assembly of the perinucleolar compartment. hit rate 3.1% among 140,000. AID 2417. PC3M PTB-GFP, PNC prevalence imaging, 16 h; hits give low values. activity change (PNC), negative = inhibition, % at 10 µM;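 active = readout at or below -70, meaning at least 70% loss of cells showing the perinucleolar compartment, a nuclear body marking cancer cells; inconclusive = readout between -30 and a set limit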;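 note: plate controls were DMSO wells for no effect and camptothecin positive control wells for full effect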
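Compounds are pinned in duplicate onto adhered PC3M cells stably expressing GFP-tagged PTB and incubated 16 h at 37 C. Cells are then fixed, nuclei stained with Hoechst, and PNC-positive cells counted.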
HPGD block: HPGD (human) dehydrogenase inhibition | P15428 | purified HPGD, NADH fluorescence kinetic, PGE2 substrate | Potency, µM, without a hit: at the highest dose activity change, negative = inhibition, usual class: inhibitors | hit rate 4.3% among 150,000 | AID 894; note: potency is the fitted concentration of half-maximal effect
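20 nM HPGD preincubated 15 min at room temperature with compound in 50 mM Tris-HCl pH 8, 0.01% Tween 20. Started with 1 mM NAD+ and 30 uM prostaglandin E2; NADH fluorescence (360/450 nm) read 5 times over 30-s intervals, last minus first.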
An asterisk follows results filed as active; ? = inconclusive; · = not tested or not shown; ! = not active in a repeat; [ ] = another dose, or the depositor's remark. An excerpt weighted towards active compounds, which were near 10% of everything screened. Unless noted, calls come from the whole dose curve; as a rule, active = well fitted inhibition curve with a large enough effect (not every such curve was filed as active); inconclusive = small, poorly fitted or top-dose-only effect, or another doubt; inactive = no such curve, though single readings can be large or run the other way. Unless noted, % is set by controls: 0 for no effect and ±100 for the full control effect.

SMILES	ALDH1A1 block	Lamin A splicing	12-hLO inh	PNC inhibitor	HPGD block
CCc1cc2c(-c3ccccc3)cc(=O)oc2cc1OC(=O)c1cccs1	-1%	-10%	4%	89	3.2µM*
COc1ccc(/C=N/NC(=O)c2nn(-c3ccccc3)c(=O)c3c(N)scc23)cc1	28µM*	-5%	?	77	28µM*
O=C(Nc1ccc2c(c1)OCCO2)c1ccc(Br)o1	?	-3%	0%	70	28µM*
Cc1ccc2nc(-c3cccnc3SCC(=O)N3c4ccccc4CC3C)[nH]c2c1 (configuration not stated)	?	-11%	7%	?	?
O=C(Nc1ccn(Cc2ccc(Cl)cc2)n1)c1ccc2c(c1)OCO2	?	?	-22%	-82*	-20%
CCCCN1CCc2c([nH]c3ccc(C)cc23)C1=O	?	7%	-7%	-100*	?
Cc1ccsc1C1C2=C(CC(C)(C)CC2=O)Nc2ncnn21 (configuration not stated)	11µM*	2%	-6%	5	?
NC(=S)c1ccc[n+]([C@@H]2O[C@@H](COP(=O)([O-])OP(=O)(O)OC[C@@H]3O[C@@H](n4cnc5c(N)ncnc54)[C@@H](OP(=O)(O)O)[C@H]3O)[C@@H](O)[C@H]2O)c1	·	·	-9%	·	·
COc1ccc(/C=C(/CC(=O)NCc2ccc(Cl)cc2)c2nc3ccccc3s2)cc1	?	?	3%	?	?
CCOc1ccc(NC(=O)CSc2nnc(C(C)C)n2CC)cc1	-5%	-3%	-3%	-119*	-3%
O=C(CSc1nnnn1C1CCCC1)Nc1ccc(F)cc1	?	3%	3%	42	-4%
CC(=O)C1=C(O)CC(c2ccccc2)CC1=NCCc1c(C)[nH]c2ccc(C)cc12 (configuration not stated)	?	5%	-1%	-119*	-23%
Cc1ccc(C(=O)/C=C/c2c[nH]c3ccccc23)cc1	25µM*	?	?	11	?
CCOC(=O)c1ccc[n+](CC(=O)c2ccccc2)c1	-9%	-6%	4%	0	-4%
CCN(CC(=O)Nc1ccc(C(C)=O)cc1)CC(=O)Nc1ccccc1C(F)(F)F	10µM*	·	·	·	·
O=[N+]([O-])c1ccc(OCC(O)CN2CCN(c3ccccc3F)CC2)cc1 (configuration not stated)	8%	?	-2%	-26	-6%
CCc1ccc(-c2cn3c(n2)sc2cc(C(=O)NC4CCCCCC4)ccc23)cc1	·	-2%[46 µM]	·	·	·
Oc1c(N=NC(=S)Nc2ccccc2F)c2ccccc2n1Cc1ccccc1	20µM*	·	·	·	·
Cc1ccc(C(=O)COC(=O)CCC(=O)NC2CCCCC2)cc1[N+](=O)[O-]	-9%	?	·	·	·
O=S(=O)(NCCSc1ccccc1)c1ccc2c(c1)OCCO2	0.56µM*	-3%	-5%	42	-17%
CC1=C(C(=O)N(C)C)C(c2ccc(N3CCOCC3)cc2)NC(=O)N1 (configuration not stated)	-1%	4%[46 µM]	·	·	·
CSc1ccccc1C(=O)C1CCCN(C(=O)c2csnn2)C1 (configuration not stated)	-4%	·	·	·	·
COCCCN=CC1=C(O)CC(C)(C)CC1=O	0%	17%	-3%	19	-6%
CCC1CCCCN1C(=O)CSc1nnc(-c2ccc3c(c2)OCCO3)o1 (configuration not stated)	?	?	-5%	-107*	?
COC(=O)Nc1nn(-c2ccc(OC)cc2)c(=O)c(C#N)c1C	25µM*	6%[9.22 µM]	·	·	·
SMILES	ALDH1A1 block	Lamin A splicing	12-hLO inh	PNC inhibitor	HPGD block
COc1ccc(S(=O)(=O)Nc2cccc(-c3ccc(N4CCC(C)CC4)nn3)c2)cc1OC	·	-3%[46 µM]	·	·	·
CC(=O)N1CCc2cc(S(=O)(=O)CCC(=O)NCc3ccco3)ccc21	12%	10%[9.22 µM]	·	·	·
O=c1cc(-c2ccc(O)cc2)oc2cc(O)cc(O)c12	1.8µM*!	?	-3%	·	32µM*!
O=C(NCC(c1cccnc1)N1CCOCC1)Nc1ccccc1 (configuration not stated)	9%	-1%	-4%	?	-13%
CSc1nnc2c3c4c(sc3nc(-n3nc(C)cc3C)n12)COC(C)(C)C4	?	-6%	1%	14	·
Cc1ccc(NC2CCCCC2NS(=O)(=O)c2ccc(Cl)cc2)cc1 (configuration not stated)	2%	-12%	-1%	?	-2%
CCOc1ccc(NC2c3ccccc3C(=O)N2Cc2ccc3c(c2)OCO3)cc1 (configuration not stated)	?	0%	-21%	-22	28µM*
O=S(=O)(c1ccccc1)N1CCC2(CCN(Cc3ccncc3)CC2)CC1	-16%	·	-1%	·	-8%
COc1ccc(C2CC(=O)N3C(=C2C#N)SCC3(O)c2ccccc2)cc1 (configuration not stated)	?	?	-17%	8	-19%
CN1CCN(Cc2ccc(OCc3ccccc3)cc2)CC1	-5%	22%	3%	-86*	0%
COc1cccc(-n2nnc3c(=O)n(CC(=O)N4CCC(Cc5ccccc5)CC4)cnc32)c1	2µM*	?	-3%	10	-25%
CCCCNC(=O)c1onc(CSc2ccc(C(C)C)cc2)c1C(=O)O	1%	?	-7%	-8	10µM*
CC1CN(C(=O)c2ccc(C(=O)c3ccccc3)cc2)CC(C)O1 (configuration not stated)	?	-3%	3%	-15	14µM*
Cc1ccccc1CS(=O)(=O)Cc1ccc(C(=O)NCCc2ccc(Cl)cc2)o1	·	-18%[46 µM]	·	·	·
COc1cc(O)c(/C=N/NC(=O)c2ccncc2)c(OC)c1[N+](=O)[O-]	4%	-5%[46 µM]	·	·	·
CC1CCN(C(=S)Nc2ccc(F)cc2)CC1	0%	-11%	-1%	57	-5%
COc1cc(/C=C/C(=O)/C=C(O)/C=C/c2ccc(O)c(OC)c2)ccc1O	-4%	·	-18%	·	22µM*!
Cc1oc(-c2ccccc2Cl)nc1CSCC(=O)NC1CCCC1	14µM*	-4%	0%	26	-23%
CCCOCC1CC(CCc2nc(=S)[nH][nH]2)C(=O)O1 (configuration not stated)	2%	-2%	-1%	-8	-24%
CCCCn1c(N)c(N(CC)C(=O)CSc2nnnn2-c2cc(C)ccc2C)c(=O)[nH]c1=O	11µM*	·	·	·	·
Cc1ccc(NC(=O)C2CCN(c3nc4ccccc4[nH]3)CC2)c(C)c1	·	0%[46 µM]	·	·	·
COc1ccc(-n2nnc3c(SCC(=O)c4ccccc4)ncnc32)cc1	?	-6%	-5%	-11	?
CCOc1ccc(Sc2cc(C(=O)NC(C)CC)c3ccccc3n2)cc1 (configuration not stated)	·	8%[46 µM]	·	·	·
Cc1cc(=O)n(CC(=O)N2CCCCC2)c2c1c(C)nn2C	·	12%[46 µM]	·	·	·
Cc1ccc(S(=O)(=O)NCCC(=O)NCc2ccc3c(c2)OCO3)cc1C	7.9µM*	-2%	0%	-10	-3%
SMILES	ALDH1A1 block	Lamin A splicing	12-hLO inh	PNC inhibitor	HPGD block
CC[C@H](C)[C@H](NC(=O)c1ccc(Cl)cc1)C(=O)OCC(=O)c1ccc2c(c1)NC(=O)CO2	-11%	?	-4%	18	-13%
CCC(=O)NC(=S)Nc1ccc(S(=O)(=O)NC(C)C)cc1	31%	?	-5%	6	-7%
CCCNC(=O)Nc1ccsc1C(=O)OC	-12%	-11%[46 µM]	·	·	·
COC(=O)c1ccc2c(c1)N(Cc1ccc(F)cc1)C(=O)c1ccccc1S2	·	-25%[46 µM]	·	·	·
COc1cc(NC2c3ncccc3C(=O)N2Cc2ccco2)cc(OC)c1 (configuration not stated)	16µM*	22%	-9%	-22	-17%
Oc1c(C=NCc2ccc(F)cc2)[nH]c2ccc(Br)c(Cl)c12	4.5µM*	4%	-8%	-28	?
CCOCCCNC(=O)/C(C#N)=C/c1ccc([N+](=O)[O-])o1	4µM*	?	·	·	·
